Rows were chosen to be rich in hits. Some 15% of all compounds tested hit in one or more screens of this group.
Sm TGR inh: inhibitors of Schistosoma mansoni thioredoxin glutathione reductase; Q962Y6; 360,000 compounds, 3% hits; Potency, µM (series often up to 114 µM), actives largely listed as inhibitors; purified TGR, DTNB reduction, TNB absorbance 405 nm; further: nearly all actives have a fitted effect of over 60% in size
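Kinetic colorimetric format: TGR-catalysed, NADPH-driven DTNB reduction monitored via TNB absorbance. Enzyme dispensed at 20 nM; compound exposure 15 min at room temperature before reaction start.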
HCV inh: inhibitors of hepatitis C virus infection. Huh7.5.1 HCVcc-Cre infection, luciferase reporter, 44 h. Potency, µM (titrated, usually from 41.8 µM), actives largely listed as inhibitors. 340,000 compounds, 3.4% hits. AID 651820
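Infectious HCVcc-Cre (~0.5 moi) was added to cells just after compound, with cells seeded 4 h earlier at 1,000 per well. Luciferase activity after 44 h culture reported infection; substrate was incubated 15 min at room temperature before reading.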
Pf growth 48h: P. falciparum growth inhibition at 48 hours (one generation) | Potency, µM (series often up to 28.7 µM), actives largely listed as inhibitors | 310,000 compounds, 5.9% hits | P. falciparum luciferase growth in erythrocytes, 48 h
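Luminescence readout; reporter = integrated firefly luciferase in P. falciparum. RBC culture at 2% hematocrit, 0.1% parasitemia final, 37 C/5% CO2; decreased signal taken as growth inhibition.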
HCMV antiviral: blocks human cytomegalovirus replication; 410,000 compounds, 4.5% hits; HFF cells, HCMV-luciferase reporter, 72 h; active compounds read low; AID 1259415; activity change, negative = inhibition, % at 57.5 µM; in the data active means activity change below about -60%; inconclusive means no clear call, values can overlap the other calls; inactive means above about -39%
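Cell-based, HFFs, 1000 cells/well, 16 h 37C; cpds in DMSO + HCMV-luc, MOI 1 PFU/cell; 72 h 37C; OneGlo luminescence after 5 min RT; norm. to buffer vs Salinomycin 10uM.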
SARS PLP yeast: SARS-CoV PLP inhibition in yeast. S. cerevisiae expressing SARS-CoV PLpro, growth rescue. Potency, µM (highest dose often 32.9 µM), hits mostly activators. 330,000 compounds, 0.19% hits; calls by dose curve; further: nearly all actives have a fitted effect of over 55% in size
Pf growth 96h: P. falciparum growth inhibition at 96 hours | P. falciparum luciferase reporter growth, 96 h | AID 504834 | 320,000 compounds, 6.9% hits | Potency, µM (titrated, usually from 28.7 µM), actives largely listed as inhibitors
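Plates of compound plus infected erythrocytes (2% hematocrit, 0.05% parasitemia final) incubate 96 hours, 37 C, 5% CO2. Detection reagent added; reduced luminescence from the parasites' luciferase reporter flags inhibition.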
Of the large screens only hits and unclear results are named; the others gave an inactive call; ! = not confirmed by another sample. Unless noted, the call rests on the fitted dose curve; in most records, active means well fitted curve in the direction sought with a large enough effect; inconclusive means small, poorly fitted or top-dose-only effect, or another doubt; inactive means no such curve, though single readings can be large; an effect the other way counts as inactive or inconclusive.

CCCCN(CC)S(=O)(=O)c1ccc2c(c1)CCCN2C(C)=O	Pf growth 48h inconclusive, Pf growth 96h 13µM
COC(=O)C(C)NC(=O)c1ccc(C(C)(C)C)cc1 (stereo not given)	none
CC1CCN(Cc2c(C(=O)N/N=C/c3cc(Br)ccc3O)nnn2-c2nonc2N)CC1	HCV inh 3.55µM, Pf growth 48h inconclusive, HCMV antiviral -101.6, SARS PLP yeast inconclusive, Pf growth 96h inconclusive
CN1CCN(c2ccccc2NC(=O)c2ccc(Br)o2)CC1	HCV inh inconclusive (no result: Pf growth 96h)
CCOC(=O)N1CCC(NC(=O)CSc2cc(=O)n(C)c3ccccc23)CC1	Pf growth 96h 13µM
Cc1sc2ncnc(N3CCC(C(=O)Nc4nnc(CC(C)C)s4)CC3)c2c1C	Pf growth 48h inconclusive
Cn1cc([C@@H]2C[C@H]3CN(Cc4cccc(Cl)c4)C(=O)[C@]34CCCN24)c(-c2ccccc2)n1	HCV inh 10µM, Pf growth 96h 2.9µM
CC(C)c1nn2c(=O)cc(COC(=O)c3cccc(NC(=O)c4cccs4)c3)nc2s1	none (no result: HCV inh, Pf growth 48h, SARS PLP yeast, Pf growth 96h)
O=C(C1CCN(S(=O)(=O)c2c(Cl)cccc2Cl)CC1)N1CCCCCCC1	Pf growth 48h inconclusive, Pf growth 96h inconclusive
COc1ccc(CNC(=O)C2CCNCC2)cc1	Sm TGR inh 45µM
Clc1ccc2c(c1)C1OCCC1C(c1ccco1)N2 (stereo not given)	Sm TGR inh 31.6µM, HCV inh inconclusive
Cc1nc(C)c(C(=O)NNS(=O)(=O)c2ccc3ccccc3c2)s1	HCV inh 12.6µM, HCMV antiviral -73.0
O=C(NCc1ccccc1)c1nc2c(nnn2Cc2cccc(Cl)c2)c(=O)[nH]1	Pf growth 96h 2.94µM
COc1ccc(-c2cc3nc(C)cc(N4CCN(C(=O)c5cccnc5)CC4)n3n2)cc1	none (no result: Sm TGR inh, HCV inh, Pf growth 48h, SARS PLP yeast, Pf growth 96h)
Clc1ccc(CN=C(Nc2ccccc2)NC2CCCCC2)cc1	HCV inh inconclusive, Pf growth 48h 9.3µM, HCMV antiviral -77, Pf growth 96h 9.3µM
CC(=O)NC(c1cccs1)c1cc(F)c2cccnc2c1O (stereo not given)	Sm TGR inh 50µM!, Pf growth 48h 2.9µM, HCMV antiviral -100, Pf growth 96h 4.7µM (no result: HCV inh)
COC(=O)c1nc(N)sc1-c1ccccc1	Pf growth 96h 9.3µM
CC(=O)N1CCCC(c2cc(C(=O)Nc3ccccc3)no2)C1 (stereo not given)	HCMV antiviral -73 (no result: Sm TGR inh, HCV inh, Pf growth 48h, SARS PLP yeast, Pf growth 96h)
Cc1ccc(S(=O)(=O)Nc2cc(Cl)c(O)c3ncccc23)cc1	Sm TGR inh 16µM, HCV inh inconclusive, Pf growth 48h 7.4µM, HCMV antiviral -98, SARS PLP yeast inconclusive
O=C(Nc1ccc(OCc2ccccc2)cc1)Nc1nnc([C@@H]2C[C@H](O)[C@@H](CO)O2)s1	none (no result: Sm TGR inh, HCV inh, Pf growth 48h, SARS PLP yeast, Pf growth 96h)
CCC(C)NC(=O)c1ccccc1-c1nc2ccccc2[nH]1 (stereo not given)	none
CCC(C)NCCOc1ccc(C(C)(C)c2ccccc2)cc1 (stereo not given)	HCV inh 10µM, Pf growth 48h inconclusive, HCMV antiviral inconclusive
CSc1nc2sc3c(c2c(=O)n1-c1ccccc1C)CCCC3	none (no result: HCV inh, Pf growth 48h, SARS PLP yeast, Pf growth 96h)
CCCCn1c(-c2csc3ccccc23)n[nH]c1=S	SARS PLP yeast inconclusive, Pf growth 96h inconclusive (no result: Pf growth 48h)
CSc1nc2nc3c(cc2c(=O)n1-c1ccccc1C)CCCC3	HCV inh inconclusive, Pf growth 48h inconclusive, HCMV antiviral -91, Pf growth 96h inconclusive
CN(C)NC(=S)NC1CC2CCC1C2 (stereo not given)	HCMV antiviral -61
COc1ccc(Cl)cc1NC(=O)Cn1c(=O)n(CCCC(=O)NCCc2ccc(OC)c(OC)c2)c(=O)c2ccccc21	HCMV antiviral -80 (no result: HCV inh, Pf growth 48h, SARS PLP yeast, Pf growth 96h)
CC(C)NC[C@H](O)COc1cccc2ccccc12	HCV inh inconclusive (no result: Sm TGR inh, Pf growth 48h, SARS PLP yeast, Pf growth 96h)
CN1C(=O)C(C(Nc2ccccc2)c2ccccc2)c2ccccc21 (stereo not given)	none (no result: Sm TGR inh, HCV inh, Pf growth 48h, SARS PLP yeast, Pf growth 96h)

Source: PubChem (National Center for Advancing Translational Sciences (NCATS))
